# High-throughput results deposited in PubChem by National Center for Advancing Translational Sciences (NCATS).
# LASV entry inh = Lassa virus entry inhibition | Lassa virus pseudotype entry inhibition, cell reporter | hit rate 1.2% among 300,000 | AID 540256 | Potency, µM (titrated, usually from 37.9 µM), for inactives: top-dose activity change, negative = inhibition, most hits filed as inhibitors; calls by dose curve; tested in HEK293 cells; note: potency is the fitted concentration of half-maximal effect; nearly all actives have a fitted effect of over 50% in size
# FMDV antiviral = blocks foot and mouth disease virus | FMDV antiviral cell-based qHTS | Potency, µM (titrated, usually from 57.9 µM), without a hit: at the top dose activity change, negative = inhibition, most hits filed as inhibitors | hit rate 1.2% among 410,000 | AID 1159524; calls by dose curve; tested in HEK293T cells; note: read-out not given here; potency is the fitted concentration of half-maximal effect; nearly all actives have a fitted effect of over 45% in size
# Marburg entry inh = inhibitors of Marburg virus binding or cell entry | Marburg virus pseudotyped entry inhibition, cell reporter | Potency, µM (titrated, usually from 37.8 µM), without a hit: at the highest dose activity change, negative = inhibition, usual class: inhibitors | hit rate 1.8% among 300,000 | AID 540276; calls by dose curve; tested in HEK293 cells; note: potency is the fitted concentration of half-maximal effect
# HCMV antiviral = blocks human cytomegalovirus replication. hit rate 4.5% among 410,000. activity change, negative = inhibition, % at 57.5 µM. HFF cells, HCMV-luciferase reporter, 72 h; active compounds read low; in the data active = activity change below about -60%; inconclusive = no clear call, values can overlap the other calls; inactive = above about -39%
#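 Luciferase read-out from HCMV-luciferase-infected HFFs (MOI 1 PFU/cell) 72 h post infection at 37C; compounds added after 16 h cell attachment; activity normalized between buffer-only basal and Salinomycin (10uM) inhibitor controls.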
# * = called active by the depositor; ? = inconclusive; nt = not tested or not shown; [ ] = another dose, or the depositor's remark. The list is not random: actives were taken first. Their share in the collection is about 6.2%. % is set by controls: 0 for no effect and ±100 for the full control effect.
SMILES,LASV entry inh,FMDV antiviral,Marburg entry inh,HCMV antiviral
O=C(NCC1CC1)[C@@H]1[C@@H](CO)[C@@H]2Cn3c(cccc3=O)[C@@H]2N1Cc1cccc(F)c1,nt,nt,nt,-4
CC(C)C[C@@H]1COc2cccc(NN3CCN(C)CC3)c2S(=O)(=O)N1,-1%[46.1 µM],nt,nt,nt
Nc1c(-c2ccccc2)cnn1-c1cccc(C(F)(F)F)c1,18%,23%,13%,-106*
COc1ccc(OC)c(NC(=O)c2cccc(N3C(=O)C4C5C=CC(C6CC56)C4C3=O)c2)c1 (stereo unspecified),nt,25µM*,nt,?
CN1C2CCC1CC(OC(c1ccc(F)cc1)c1ccc(F)cc1)C2 (stereo unspecified),nt,-11%,nt,nt
Cc1ccc(NC(=O)c2cc(S(=O)(=O)N3CCc4ccccc43)cn2C)cc1,nt,?,nt,-16
CC1CC(C)CC(C)C(O)C(C#N)=CC=CCC(C2CCCC2C(=O)O)OC(=O)CC(O)C(C)C1 (stereo unspecified),1.4µM*,?,0.45µM*,-97*
COC(=O)c1sccc1NC(=O)c1c(F)c(F)c(F)c(F)c1F,?,22µM*,?,?
COC(CNC(=O)c1cnn2c(C)c(Cc3ccccc3)c(C)nc12)OC,?,-16%,-22%,-27
CN(Cc1c(C(=O)N/N=C/c2cccc(O)c2)nnn1-c1nonc1N)C1CCCCC1,nt,0%,nt,0
CCOc1ccc(C(=O)OCC(=O)Nc2cccc(S(=O)(=O)N3CCCC3)c2)cc1,?,-1%,-20%,14
Nc1ccc2c(c1)C(=O)c1ccc(N)cc1-2,-13%[46.1 µM],23%,0%[46.1 µM],14
CCOC(=O)C1=C(O)/C(=C\c2cccs2)N=C1C,13%,11%,-4%,13
CS(=O)(=O)c1nc2ccccc2n1Cc1ccccc1,-10%,4%,-7%,-67*
CC(=O)Oc1ccc(OC(C)=O)c(SCCCCCN2CCOCC2)c1,?,?,16µM*,?
CC1=NN(c2ccccc2)C(=O)/C1=C/C=C/c1ccc(N(C)C)cc1,nt,?,nt,7
CN(C)c1ccc(/C=N/NC(=O)C[n+]2ccccc2)cc1,-1%[46.1 µM],2.8µM*,0%[46.1 µM],13
Cc1nn(C)cc1C(C)NC(=O)c1cc(COc2cccc3cnccc23)on1 (stereo unspecified),-26%,20µM*,?,?
COc1cc(O)ccc1CN1CCc2nnc(C(C)NC(=O)c3cc(F)ccc3F)n2CC1 (stereo unspecified),nt,-19%,nt,nt
COC(=O)c1sc(=S)n(-c2cc(F)ccc2F)c1N,-6%,-14%,-3%,-106*
COc1cc(CN2CCN(S(=O)(=O)c3ccc(NC(C)=O)cc3)CC2)cc(OC)c1OC,-2%[46.1 µM],-15%,nt,-106*
CCOc1ccc(S(=O)(=O)NCCC(=O)NCC2COc3ccccc3O2)cc1 (stereo unspecified),nt,12%,nt,5
CCOc1ccc2[nH]c(=O)c(CN(CCO)C3(c4nnnn4C4CCCCC4)CCCCC3)cc2c1,5%,?,?,-61*
Cc1ccc(C2(c3ccccc3)NC(=O)N(CC(=O)N3CC(=O)Nc4ccccc43)C2=O)cc1C (stereo unspecified),nt,-29%,nt,-10
O=C(CCCN1C(=O)/C(=C/c2ccccc2)SC1=S)Nc1ccccc1O,7%,-23%,?,-100*
SMILES,LASV entry inh,FMDV antiviral,Marburg entry inh,HCMV antiviral
O=C(CC1(CC2=NS(=O)(=O)c3ccccc3N2)CCCC1)NCCc1ccccc1,nt,-2%,nt,-68*
COc1ccccc1CC(=O)N1CCN(c2ccccn2)CC1,0%,6%,5%,-73*
S=c1[nH]nc(COc2ccccc2)n1/N=C/c1c(Cl)cccc1Cl,nt,-19%,nt,-103*
CCCCN(C(=O)CCC(=O)O)[C@H]1CC(=O)N(c2ccc(OCCC)cc2)C1=O,nt,nt,4%,nt
COc1ccc(-c2nc3cnc(N4CCN(C)CC4)nc3n(CCC#N)c2=O)cc1,nt,-13%,nt,nt
O=C(Nc1ccccc1)c1nc[nH]c1C(=O)NCc1ccccc1,nt,-15%,nt,-1
CC(C(=O)Nc1ccccc1)N1CCN(c2ccccn2)CC1 (stereo unspecified),nt,4%,nt,-12
COc1cc2c(cc1OC)C(C)N(C(=O)C1COc3ccccc3O1)CC2 (stereo unspecified),?,25µM*,?,-65*
COC(=O)c1cc2sc(C)cc2n1Cc1nc(-c2cccc(Br)c2)oc1C,nt,23%,-9%[46.1 µM],11
COc1ccc(/C=C/c2c([N+](=O)[O-])c(=O)n(C)c(=O)n2C)c(OC)c1OC,?,?,?,-65*
COc1ccc(N2CCN(C(CNS(=O)(=O)c3ccc(OC)c(C)c3)c3ccco3)CC2)cc1 (stereo unspecified),5.6µM*,-3%,nt,-28
Cc1ccc(NC(=O)c2sc3ncnc(N(C)C4CCCCC4)c3c2C)cc1,1%[46.1 µM],-35%,nt,-13
CCSc1nnc2n(-c3ccc(OC)cc3)c(=O)c3c4c(sc3n12)CCCC4,0%,-29%,12%,-85*
C[C@H](CO)N1C[C@H](C)[C@@H](CN(C)C(=O)Nc2ccc(N3CCN(C)CC3)cc2)OCc2cn(nn2)CCCC1=O,nt,nt,nt,-2
CCn1c(=O)oc2cc(NC(=O)CCl)ccc21,?,22µM*,?,?
CCCCCCCCCCCCNC[C@@H]1CSCCS(=O)(=O)N1,nt,nt,nt,12
